Values joined by “and” are separate entries in the source; they are usually repeats but may differ in a detail not shown here. Equal values may be shown once. This is part of a sample that, as a whole, favours compounds with a hit. Of some 83,000 tested, about 20% had one in any assay.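 Cells were grown in 96-well plates and exposed to the test compound at a single concentration for 48 hours; results are reported as percent growth, with values below 10 considered active.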 Active and inactive are the calls of the source.

One assay relates to MOLT-4 leukemia. In words: NCI-60 one-dose screen, 48 h (100 = growth as untreated, 0 = no growth, -100 = all killed). The note with it: 10 µM. The method, then:
Growth inhibition of the MOLT-4 human tumor cell line is measured as a screen for anti-cancer activity. Cells are grown in 96 well plates and exposed to the test compound for 48 hours. Compounds are tested at a single concentration, which is 10^-5 M for most compounds. The reported endpoint is percent growth (GI% or GIPRCNT), where numbers from 0 - 100% represent growth inhibition, and numbers from -100% - 0 represent cell death. For example, a value of 40 represents 60% growth inhibition. A value of 0 means no net growth occurred over the course of the experiment. A value of -40 indicates 40% of cells at the beginning of the experiment died by the end of the experiment. A value of -100 means all cells are dead at the end of the experiment.
NCI-60 Human Tumor Cell Lines Screen was performed using the standard one-dose NCI protocol, which is described in more detail at https://dtp.cancer.gov/discovery_development/nci-60/default.htm.
Compounds with GIPRCNT values below 10 were considered active. Activity score was based on GIPRCNT using the following formula: […]
Score is 0 for GIPRCNT values of 100 or above, 50 for GIPRCNT values of 0, and 100 for GIPRCNT values of -100.
For the compound `O=C(Nc1c(Cl)cccc1Cl)Oc1cccc2cccnc12`, the growth was 16.6% (inactive).
As for `CN(C)C(=O)c1ccc(SC(=S)NCc2ccccc2)cc1`, the growth was 111% (inactive).

Still in this assay, the particulars now being: 10 µM unless noted.
With `Cc1ccnc(NC(c2ccccc2)c2ccc3cccnc3c2O)c1` (stereo not given), the growth was 18% (inactive).
The same measure, in the same setting: for `O=[N+]([O-])c1ccc2c(N=Nc3ccc4ccccc4c3O)c(O)cc(S(=O)(=O)O)c2c1` the value was 91.7% (inactive).
In the case of `COC(=O)c1nc(=S)[nH]c(C(=O)OC)c1C(=O)c1ccc2ccccc2c1`, the growth is 103% (inactive).
Same read-out and setting: the same measure for `CC(C)(C)CC(C)(C)c1ccc(OCCSC(=N)N)cc1`: 9.3% (active); for `C=CCOc1ccc(N=NC(C#N)C#N)cc1`: 19.5% (inactive); for `N#CSCC(=O)c1ccc(Cl)cc1`: 65.4% (inactive).
`C[N+](C)=c1ccc2nc3c(cc(NCCCNc4cc5oc6cc(=[N+](C)C)ccc-6nc5c5ccccc45)c4ccccc43)oc-2c1`: the growth is 5.25% (active).
As to `C=C(Cl)C(=NC(C)(C)C)Nc1ccccc1C`, the growth was 72.2% (inactive).
With `COc1cc(/C=C/C(C)=O)ccc1O`, the growth is 95.8% (inactive) and 87.2% (inactive).
For the compound `Oc1c(Br)c(Br)c(O)c(Br)c1Br`, the growth is 42.6% (inactive).
Consider `O=C(O)C1C2CC3C(OC(=O)C31)C2Br` (stereo not given), for which the growth is 96.8% (inactive) and 106% (inactive).
On the same count and under the same terms, the same measure for `CCN(CC)CCOc1ccc(-c2nc3cc(Cl)ccc3s2)cc1`: -79.3% (active).
In the case of `N#CSCc1ccc(CSC#N)c(Cl)c1`, the growth was 28.9% (inactive).
`Cc1ccc2c(ccc3c[n+]4c5ccccc5ccc4n32)c1`: the growth was 8.93% (active).
Consider `CCN(CC)CC(C)(C)C(=O)/C=C/c1ccc(Cl)c(Cl)c1`, for which the growth was 2.21% (active).
Turning to `CCC(CC)COC(=O)c1ccc(O)c(O)c1`, the growth was 30.3% (inactive).
Take `OC(CNc1ccnc2cc(Cl)ccc12)CNc1ccnc2cc(Cl)ccc12`: the growth was 12% (inactive).
Regarding `CN(C)CCOc1ccc2c(c1)C(=O)/C(=C\c1ncc([N+](=O)[O-])n1C)C2`, the growth was -32.1% (active).
Consider `Cc1cc2nc(CS)[nH]c2cc1C`, for which the growth is -39.5% (active).
For `C/C=C1\SC(=S)NC1=O`, the growth was 103% (inactive).
Take `CCCCCC(CCCCC)C(=O)O`: the growth is 96.1% (inactive).
On the same count and under the same terms, the same measure for `Cn1c2c(c3ccccc31)CCN1C[C@@H]3CCCC[C@H]3C[C@@H]21`: 31.3% (inactive).
Regarding `CCC1OC(OC)C=CC1=O` (stereo not given), the growth was 103% (inactive).
Consider `O=C(Nc1ccccc1)c1cc(Cl)ccc1O`, for which the growth was 77.2% (inactive).
Take `O=C1c2ccccc2C(=O)N1c1ccccc1`: the growth is 103% (inactive).
Still for that read-out and setting: the same measure for `Nc1ccc(SSc2ccc(N)cc2)cc1`: 96.1% (inactive); for `CN(C)C(=O)SC1=C(c2c(Cl)cccc2Cl)C(=O)c2ccccc21`: -22.5% (active); for `O=C(/C=C/c1cccc(Cl)c1)c1ccccc1`: 90.7% (inactive) and 86.1% (inactive).
On the same count and under the same terms, for `O=C1c2cccnc2-c2nccc3c2c1nc1cc(Br)ccc13` the value was -39.5% (active) and -31% (active); for `CN(C)c1ccc(C(=C2C=CC(=[N+](C)C)C=C2)c2ccc(N(C)C)cc2)cc1` (tested in a mixture with another compound), -23.7% (active); for `Oc1c(Cl)cc(Cl)c2cccnc12`, 37.1% (inactive) and 35.7% (inactive).
`O=C(Nc1ccccc1)Oc1c(Cl)c(Cl)c(Cl)c(Cl)c1Cl`: the growth was 90.8% (inactive) and 96.1% (inactive).
For `CN=C(N)N/N=C(\C)c1ccc2c(c1)Cc1cc(/C(C)=N/NC(N)=NC)ccc1-2`, the growth was -10.8% (active).
Turning to `O=C(CC1(O)C(=O)Nc2c(Cl)ccc(Cl)c21)c1ccc(Cl)cc1Cl` (stereo not given), the growth is 106% (inactive).
As to `NC(=O)/C=C/C(=O)c1c(Cl)cccc1Cl`, the growth is -26.3% (active).
As for `Cc1ccc(N=C=C(c2ccccc2)c2ccccc2)cc1`, the growth was -1.03% (active).

The same assay, now with this note: 100 µM.
As for `O=C(Nc1c(Cl)cccc1Cl)Oc1cccc2cccnc12`, the growth is 8.36% (active).
For the compound `CN(C)C(=O)c1ccc(SC(=S)NCc2ccccc2)cc1`, the growth was 3.1% (active).

These data come from PubChem BioAssay (NCI).
